Reference: PubChem BioAssay (Tox21)
Several values for one entry are separate records, joined by “and”; a condition that tells them apart may be missing. Equal values may be shown once. Inconclusive results are not listed. A structure can be active in one record and inactive in another. Activity calls are given as the source filed them. Unless noted, calls follow the shape of the dose curve; as a rule, active = well fitted curve in the direction sought with a large enough effect in the repeat runs; inconclusive = weak or mixed curves; inactive = no such curve, though single readings can be large; an effect the other way counts as inactive or inconclusive.

Assays:
[1] = A CellTox Green Cytotoxicity Assay to monitor cytotoxicity in HepG2 cells - 8 hour (AID 1224890); also: % is scaled to controls: 0 for no effect and ±100 for the full control effect; nearly all actives have a fitted effect of over 45% in size
Summary of the method: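 HepG2 cells were seeded together with the CellTox Green dye at 600 cells/well, left 5 h at 37 C/5% CO2, then given compounds in DMSO. Fluorescence from dye bound to dead-cell DNA was read repeatedly over 40 h of treatment at 37 C.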

[2] = qHTS assay to identify small molecule antagonists of the androgen receptor (AR) signaling pathway using the MDA cell line in the presence of 0.5 nM R1881 - cell viability counter screen (AID 1259242); also: potency is read from the fitted curve at half-maximal effect; nearly all actives have a fitted effect of over 45% in size
Summary of the method: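 MDA-kb2 cells (human breast carcinoma, stably carrying MMTV-luciferase reporter) were exposed to compounds with 0.5 nM R1881 (final) for 16 hr at 37C, 0% CO2; viability then read as live-cell protease fluorescence (CellTiter-Fluor, 30 min) in the same wells.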

[3] = target: Estrogen receptor (Homo sapiens) (UniProt P03372); test: qHTS assay to identify small molecule antagonists of the estrogen receptor alpha (ER-alpha) signaling pathway using the BG1 cell line in the presence of 0.1 nM 17-beta-estradiol (AID 1259244); also: nearly all actives have a fitted effect of over 50% in size; also: potency is read from the fitted curve at half-maximal effect
Summary of the method: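 VM7Luc4E2 cells (endogenous full-length ER-alpha, stable 4xERE-luciferase) were grown 5 days in phenol red-free medium with charcoal-stripped FBS, then exposed 22 h at 37C to compounds plus 0.1 nM (final) 17beta-estradiol; ONE-Glo luminescence read-out.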

[4] = qHTS assay to identify small molecule phospholipidosis (PLD) inducers (AID 1259344; active = well fitted curve in the direction sought with a large enough effect; an effect the other way counts as inactive or inconclusive; also: % is scaled to controls: 0 for no effect and ±100 for the full control effect)
Summary of the method: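 Phospholipidosis is scored by imaging LipidTOX-stained pits in HepG2 cells exposed to compound for 24 h at 37 C; pit counts and integrated intensities per well and per cell serve as outputs.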

[5] = qHTS assay to identify small molecule HDAC inhibitors (AID 1259364); also: nearly all actives have a fitted effect of over 45% in size; also: potency is read from the fitted curve at half-maximal effect
Summary of the method: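 Wild-type HCT-116 cells were plated overnight, exposed to compounds for 2 h at 37 °C, then given HDAC-Glo class I/II luminogenic reagent for 30 min at room temperature before luminescence was read.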

[6] = qHTS assay to identify small molecule HDAC inhibitors - cell viability counter screen (AID 1259365); also: series mostly up to about 92 µM; % is scaled to controls: 0 for no effect and ±100 for the full control effect; nearly all actives have a fitted effect of over 50% in size
Summary of the method: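 Cytotoxicity was gauged in wild-type HCT-116 cells after a brief 2hr treatment with DMSO-dissolved compounds at 37C and 5% CO2, using CellTiter-Glo luminescence developed for 30min at room temperature.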

[7] = qHTS assay to identify small molecule agonists of the sonic hedgehog signaling (Shh) pathway - cell viability counter screen (AID 1259366); also: nearly all actives have a fitted effect of over 50% in size; also: potency is read from the fitted curve at half-maximal effect
Summary of the method: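 Stable Gli1-Luc NIH/3T3 clone, 2,000 cells/well. Compound exposure 24hr at 37C. Read-out: CellTiter-Fluor fluorescence.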

[8] = qHTS assay to identify small molecule antagonists of the sonic hedgehog signaling (Shh) pathway - cell viability counter screen (AID 1259367); also: nearly all actives have a fitted effect of over 55% in size; also: potency is read from the fitted curve at half-maximal effect
Summary of the method: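 Cells: 3T3 Gli1-Luc, 2,000/well, 4 hr pre-incubation. Compounds in DMSO, then conditioned medium. Incubation 24 hr, 37C, 5% CO2. CellTiter-Fluor at 23 hr, 1 hr, fluorescence.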

[9] = qHTS assay to identify small molecule agonists of the sonic hedgehog signaling (Shh) pathway (AID 1259368; calls by dose curve; also: series mostly up to about 92 µM; % is scaled to controls: 0 for no effect and ±100 for the full control effect; nearly all actives have a fitted effect of over 15% in size)
Summary of the method: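 NIH/3T3-derived 3T3Gli1-Luc cells carrying a stably integrated Gli1 response element–firefly luciferase reporter were plated, left 4 hr at 37 C, then given compounds in DMSO for 24 hr. Luminescence was read 30 min after adding luciferase reagent.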

[10] = qHTS assay to identify small molecule agonists of the androgen receptor (AR) signaling pathway in the presence of an antagonist - cell viability counter screen (AID 1259379); also: nearly all actives have a fitted effect of over 25% in size; also: potency is read from the fitted curve at half-maximal effect
Summary of the method: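 MDA-kb2 human breast carcinoma cells (stable MMTV-luciferase, AR/GR responsive) were seeded 3,000 cells/well, pre-incubated 5 hr at 37C without CO2, then given 3.0uM nilutamide and compounds at 15 concentrations for 16 hr. Viability was read by CellTiter-Fluor fluorescence.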

[11] = qHTS assay to identify small molecule agonists of the estrogen receptor beta (ER-beta) signaling pathway - cell viability counter screen (AID 1259380); also: nearly all actives have a fitted effect of over 30% in size; also: potency is read from the fitted curve at half-maximal effect
Summary of the method: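 ER-beta-UAS-bla HEK293T cells in medium with 2% charcoal-stripped FBS were preincubated 6 hr at 37C, dosed with compound in DMSO for 16 hr, then after the bla read, CellTiter-Glo was added for 30 min at room temperature; luminescence recorded.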

[12] = qHTS assay to identify small molecule antagonists of the estrogen receptor beta (ER-beta) signaling pathway - cell viability counter screen (AID 1259382); also: nearly all actives have a fitted effect of over 55% in size; also: potency is read from the fitted curve at half-maximal effect
Summary of the method: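 ER-beta-UAS-bla HEK293T cells (2,000/well, 2% charcoal-stripped FBS) were pre-incubated 6 hr at 37C, then given compound plus 1nM final 17-beta-estradiol for 16 hr. Viability was read in the same wells by CellTiter-Glo luminescence after 30 min at room temperature.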

[13] = qHTS assay to identify small molecule agonists or antagonists of the thyroid stimulating hormone receptor (TSHR) signaling pathway - wild type cell line counter screen (AID 1259384; calls by dose curve; also: % is scaled to controls: 0 for no effect and ±100 for the full control effect)
Summary of the method: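 Counter screen in untransfected Hek293: compounds (15-point titration, triplicate) plus phosphodiesterase inhibitor Ro20-1724 added after 18 h plating; 30 min RT. Intracellular cAMP via competitive d2/cryptate immunoassay, 1 h incubation.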

[14] = qHTS assay to identify small molecule antagonists of the estrogen receptor alpha (ER-alpha) signaling pathway using the BG1 cell line in the presence of 0.1 nM 17-beta-estradiol - cell viability counter screen (AID 1259241); also: % is scaled to controls: 0 for no effect and ±100 for the full control effect; nearly all actives have a fitted effect of over 40% in size
Summary of the method: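 Viability in VM7Luc4E2 cells after 22 hr compound exposure under 0.1 nM 17beta-estradiol stimulation, by CellTiter-Fluor.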

[15] = qHTS assay to identify small molecule antagonists of the sonic hedgehog signaling (Shh) pathway (AID 1259369; calls by dose curve; also: nearly all actives have a fitted effect of over 45% in size; also: potency is read from the fitted curve at half-maximal effect)
Summary of the method: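 NIH/3T3-derived 3T3Gli1-Luc cells with stably integrated Gli1-Luc reporter were preincubated 4hr at 37 C, then given compounds in DMSO plus Shh conditioned medium and incubated 24hr. Firefly luciferase luminescence read after 30min reagent at room temperature.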

[16] = target: Estrogen receptor (Homo sapiens) (UniProt P03372); test: qHTS assay to identify small molecule agonists of the estrogen receptor alpha (ER-alpha) signaling pathway in the presence of an antagonist (AID 1259383; calls by dose curve; also: top concentration of the series differs between compounds; % is scaled to controls: 0 for no effect and ±100 for the full control effect; nearly all actives have a fitted effect of over 15% in size)
Summary of the method: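 VM7Luc4E2 cells (endogenous full-length ER-alpha, 4×ERE-luciferase) were precultured 5 days in phenol red-free medium with 10% charcoal-stripped FBS, given 10.0nM ICI-182,780 (final), then treated with compounds at 15 concentrations for 22hr at 37C; luminescence read with ONE-Glo.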

[17] = target: Estrogen receptor beta (Homo sapiens) (UniProt Q92731); test: qHTS assay to identify small molecule agonists of the estrogen receptor beta (ER-beta) signaling pathway (AID 1259377; active = well fitted activation curve with a large enough effect in the signal ratio in the repeat runs, not every such curve was filed as active; the % refers to the signal ratio; also: % is scaled to controls: 0 for no effect and ±100 for the full control effect)
Summary of the method: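 Measured by fluorescence intensity from a B/G FRET beta-lactamase substrate (2 h, room temperature) in ER-beta-UAS-bla HEK293T cells treated with DMSO-dissolved compounds for 16 hr at 37C and 5% CO2.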

[18] = target: Estrogen receptor beta (Homo sapiens) (UniProt Q92731); test: qHTS assay to identify small molecule antagonists of the estrogen receptor beta (ER-beta) signaling pathway (AID 1259378; active = well fitted inhibition curve with a large enough effect in the signal ratio in the repeat runs, not every such curve was filed as active; the % refers to the signal ratio; also: % is scaled to controls: 0 for no effect and ±100 for the full control effect)
Summary of the method: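 Antagonist mode: compounds added to beta-lactamase reporter HEK293T ER-beta-UAS cells stimulated with E2 (1nM final), 16 hr at 37C. LiveBLAzer B/G FRET substrate, 2 hours room temperature, fluorescence read-out.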

Estrogen receptor beta (Homo sapiens), sequence (Q92731 whole entry, looked up): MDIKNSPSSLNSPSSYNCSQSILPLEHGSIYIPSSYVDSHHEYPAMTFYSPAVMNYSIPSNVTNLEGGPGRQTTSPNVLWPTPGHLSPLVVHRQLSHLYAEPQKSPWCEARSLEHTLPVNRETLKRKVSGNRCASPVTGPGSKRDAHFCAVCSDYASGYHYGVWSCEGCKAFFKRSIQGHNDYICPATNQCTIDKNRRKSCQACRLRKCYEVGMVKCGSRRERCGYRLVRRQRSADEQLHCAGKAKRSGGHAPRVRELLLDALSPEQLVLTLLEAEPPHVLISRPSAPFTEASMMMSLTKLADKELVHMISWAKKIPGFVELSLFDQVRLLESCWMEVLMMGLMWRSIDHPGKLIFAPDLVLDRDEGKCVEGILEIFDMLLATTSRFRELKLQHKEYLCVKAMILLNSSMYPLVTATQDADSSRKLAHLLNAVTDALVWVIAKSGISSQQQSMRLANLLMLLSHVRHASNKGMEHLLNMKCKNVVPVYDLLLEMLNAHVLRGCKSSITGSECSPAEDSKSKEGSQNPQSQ
Estrogen receptor (Homo sapiens), sequence (P03372 whole entry, looked up): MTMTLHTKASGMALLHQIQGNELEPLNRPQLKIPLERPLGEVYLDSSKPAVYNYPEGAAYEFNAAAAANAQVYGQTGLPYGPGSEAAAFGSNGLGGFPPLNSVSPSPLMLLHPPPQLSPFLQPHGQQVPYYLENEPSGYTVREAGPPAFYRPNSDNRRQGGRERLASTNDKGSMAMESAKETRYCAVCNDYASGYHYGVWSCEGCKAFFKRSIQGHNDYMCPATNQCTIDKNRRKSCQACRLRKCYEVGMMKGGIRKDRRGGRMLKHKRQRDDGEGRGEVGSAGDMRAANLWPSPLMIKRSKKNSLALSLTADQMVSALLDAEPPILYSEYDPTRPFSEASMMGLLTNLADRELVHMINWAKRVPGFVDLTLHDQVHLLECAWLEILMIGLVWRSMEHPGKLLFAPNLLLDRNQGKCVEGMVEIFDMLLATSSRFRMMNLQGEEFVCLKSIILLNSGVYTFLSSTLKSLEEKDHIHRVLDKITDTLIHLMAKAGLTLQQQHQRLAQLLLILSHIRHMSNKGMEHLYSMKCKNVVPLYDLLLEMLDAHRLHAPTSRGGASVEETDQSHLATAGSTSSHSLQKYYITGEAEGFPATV

O=C(Nc1ccc([N+](=O)[O-])cc1Cl)c1cc(Cl)ccc1O
inactive: Potency [1] | Potency [4] | outcome [6] | viability change, negative = cytotoxic [7] -20.9% [at 19 µM] | viability change, negative = cytotoxic [8] -21.1% [at 19 µM] | Potency [9] | activity change, negative = cytotoxicity [12] -26.7% [at 19 µM] | outcome [13]
active: Potency [2] 2.17 µM and 1.46 µM | Potency [3] 2.43 µM and 1.64 µM | Potency [5] 969 nM and 580 nM | Potency [7] 68.6 µM | Potency [8] 30.6 µM | Potency [10] 1.93 µM and 1.46 µM | Potency [11] 8.63 µM and 92 nM | Potency [12] 2.17 µM

COC(=O)Nc1nc2ccc(S(=O)c3ccccc3)cc2[nH]1 (stereo not given)
inactive: Potency [1] | Potency [14] | Potency [3] | Potency [4] | Potency [5] | outcome [6] | Potency [7] | Potency [9] | Potency [10] | Potency [11] | Potency [12] | Potency [16]
active: Potency [15] 2.37 µM
inactive and 11.9 µM (active): Potency [8]

C[Si](C)(C)O[Si](C)(C)C
inactive: Potency [1] | Potency [14] | Potency [4] | Potency [5] | outcome [6] | Potency [7] | Potency [8] | Potency [9] | Potency [17] | Potency [18] | Potency [10] | Potency [11] | Potency [12] | outcome [13]

O=C=Nc1ccc(Cc2ccc(N=C=O)cc2)cc1
inactive: Potency [1] | Potency [14] | Potency [5] | outcome [6] | Potency [7] | Potency [8] | Potency [9] | Potency [15] | Potency [17] | Potency [18] | Potency [11] | Potency [12] | outcome [13]

COc1ccc(OC)c(C(O)CNC(=O)CN)c1 (stereo not given)
inactive: Potency [1] | Potency [14] | Potency [3] | Potency [4] | Potency [5] | outcome [6] | Potency [7] | Potency [8] | Potency [9] | Potency [15] | Potency [10] | Potency [12] | Potency [16] | outcome [13]

CCOC(=O)C(C#N)=C(c1ccccc1)c1ccccc1
inactive: Potency [1] | Potency [14] | Potency [4] | Potency [5] | outcome [6] | Potency [7] | Potency [8] | Potency [9] | Potency [15] | Potency [17] | Potency [10] | Potency [11] | Potency [12] | outcome [13]
